Inhibition data for 27 compounds are collected here from PubChem BioAssay AID368 (University of Pittsburgh Molecular Library Screening Center, 2006).

The campaign covered roughly 65,000 compounds. About 85 (0.1%) were called active. This is one part of a sample in which actives are shown more often than they occur. Cut-off read from the data, not from the text of the source: active = inhibition above about 50%; inactive = the rest.

For this assay, the target named is M-phase inducer phosphatase 2 (Homo sapiens) (UniProt P30305). In words: inhibitors of Cdc25B phosphatase catalytic domain, primary screen, biochemical, OMFP fluorescence (AID 368). The conditions noted are these: recombinant Cdc25B, OMFP fluorescence Ex485/Em525; hits give high values;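 compounds tested at 10 µM final in the well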.
Sequence of M-phase inducer phosphatase 2 (Homo sapiens) (P30305 whole entry, looked up, the tested form may be a part): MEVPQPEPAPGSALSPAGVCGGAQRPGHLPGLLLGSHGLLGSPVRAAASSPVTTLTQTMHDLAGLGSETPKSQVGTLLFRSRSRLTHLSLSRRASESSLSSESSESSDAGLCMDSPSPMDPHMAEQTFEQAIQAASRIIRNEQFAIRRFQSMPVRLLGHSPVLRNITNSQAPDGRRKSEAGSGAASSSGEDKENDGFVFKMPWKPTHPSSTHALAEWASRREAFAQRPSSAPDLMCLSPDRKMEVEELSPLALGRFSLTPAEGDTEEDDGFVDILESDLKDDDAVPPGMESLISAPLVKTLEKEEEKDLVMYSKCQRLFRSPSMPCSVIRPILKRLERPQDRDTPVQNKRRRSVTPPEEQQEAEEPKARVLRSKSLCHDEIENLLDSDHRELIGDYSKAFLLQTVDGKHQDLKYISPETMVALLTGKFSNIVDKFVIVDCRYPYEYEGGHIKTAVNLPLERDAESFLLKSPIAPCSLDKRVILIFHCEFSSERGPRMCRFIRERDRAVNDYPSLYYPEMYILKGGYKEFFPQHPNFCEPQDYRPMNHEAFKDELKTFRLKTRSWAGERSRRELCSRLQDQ
In the case of `Cc1ccnc(N2CCCC(C(=O)Nc3cc(F)ccc3C)C2)n1` (configuration not stated), the inhibition is 12.7% (inactive).

With `O=C(O)CSC(NC(=O)c1cccnc1)(C(F)(F)F)C(F)(F)F`, the inhibition is -2.28% (inactive).

Regarding `CC1Cc2ccccc2N1C(=O)Cn1cnc2ccccc2c1=O` (configuration not stated), the inhibition was -1.71% (inactive).

For the compound `COc1ccc(N2CCN(C3CC(=O)N(c4ccc5c(c4)OCCO5)C3=O)CC2)cc1` (configuration not stated), the inhibition is 5.32% (inactive).

In the case of `Cc1ccc(-c2csc3nnc(SCC(=O)NCc4ccco4)n23)cc1`, the inhibition is -17.7% (inactive).

Take `O=C(Nc1ccc2c(c1)nc1n2CCCCC1)c1cc(S(=O)(=O)N2CCOCC2)ccc1Cl`: the inhibition is 7.55% (inactive).

Consider `Cc1nnc(SCC(=O)NCCOc2ccc(Cl)cc2)n1-c1ccccc1`, for which the inhibition was -10.1% (inactive).

As for `CC(=O)OCc1cc2cc(C)ccc2[nH]c1=O`, the inhibition is 8.17% (inactive).

Take `CCCc1nc(N)nc2c1C(=O)CC(C)(C)C2`: the inhibition was -1.09% (inactive).

For the compound `O=S(=O)(/C=C/c1ccccc1)NCCc1ccccn1`, the inhibition was 102% (active).

`O=c1cc(CSc2ccc(Cl)cc2)nc(N2CCOCC2)[nH]1`: the inhibition is 7.35% (inactive).

As for `COc1ccc(-n2nc3c(c2NC(=O)Cc2cccc(C)c2)CS(=O)C3)cc1` (configuration not stated), the inhibition was -6.02% (inactive).

For `CCOC(=O)CNC(=O)CN1C(=O)CCSc2ccccc21`, the inhibition is -0.999% (inactive).

For the compound `C/C(=C(\C#N)C(=O)NCCCN1CCOCC1)N(C)C`, the inhibition was -7.37% (inactive).

As for `COc1ccc(C(=O)N2CCC(C(=O)Nc3cccc(C)c3)CC2)cc1OC`, the inhibition is -5.03% (inactive).

Take `CC1CN(c2cc(=O)n(Cc3ccc(F)cc3)c(=O)[nH]2)CC(C)O1` (configuration not stated): the inhibition was -7.48% (inactive).

`CCN(CC)C(=O)C1CCC(C)(C(=O)O)C1(C)C` (configuration not stated): the inhibition is -11.3% (inactive).

With `Cc1occc1C(=O)Nc1cccc(Cn2cccn2)c1`, the inhibition is -8.98% (inactive).

On to `O=C(O)CC(Cn1cnnn1)c1ccccc1` (configuration not stated), for which the inhibition was -6.9% (inactive).

Turning to `CC(=O)Nc1ccc(NS(=O)(=O)c2cc(C)sc2C)cc1`, the inhibition was 7.75% (inactive).

On to `COCCN1C(=O)c2oc3c(C)cc(C)cc3c(=O)c2C1c1cccc(O)c1` (configuration not stated), for which the inhibition was -0.703% (inactive).

As for `CCc1c(C)nc2cc(-c3cccs3)[nH]n2c1=O`, the inhibition is -13.1% (inactive).

For `CS(=O)(=O)N(Cc1nc2sc3c(c2c(=O)[nH]1)CCCC3)C1CCCCC1`, the inhibition was -20% (inactive).

For `CC(Nc1nc(N2CCCC2)nc2ccccc12)c1ccccc1` (configuration not stated), the inhibition is -6.08% (inactive).

For `CCN1C(=O)C(C(=O)NC(C)c2ccccc2)C2CC1(C)Oc1ccccc12` (configuration not stated), the inhibition is -6.65% (inactive).

As for `Cc1nc(Nc2ccc3c(c2)OCCO3)c2nnn(Cc3ccccc3Cl)c2n1`, the inhibition is -17.1% (inactive).

Regarding `Cc1ccc2c(CSc3nncs3)cc(=O)oc2c1`, the inhibition is -6.44% (inactive).

As usually defined, the inhibition is the drop in the measured response relative to a control, in per cent.
